GLP1R cytotox: cytotoxicity counter-screen for GLP-1 receptor inverse agonists; Potency, µM (titrated, usually from 38.3 µM), for the others: at the top dose activity change, negative = inhibition, usual class: inhibitors; 410,000 compounds, 0.13% hits; AID 624418; HEK293 cAMP-luciferase reporter cells, luminescence, 24 h;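 note: loss of luciferase light is scored as toxicity; % is set by controls: 0 for no effect and ±100 for the full control effect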
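Here, cytotoxicity is scored as loss of luminescence. The MLSMR collection was tested on cells seeded in medium containing 10% Nu serum, with a 24 hr compound exposure preceded by 12 hours of culture.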
GLP-1R agonist: agonists of human GLP-1 receptor. HEK293 GLP-1R CRE-luciferase, luminescence, 4-6 h; cells express a hypersensitive GLP-1R form. Potency, µM (highest dose often 45.6 µM), without a hit: top-dose activation, actives largely listed as activators. 380,000 compounds, 0.007% hits; note: % of control where 0% means no effect
Target sequence (P43220 whole entry, looked up): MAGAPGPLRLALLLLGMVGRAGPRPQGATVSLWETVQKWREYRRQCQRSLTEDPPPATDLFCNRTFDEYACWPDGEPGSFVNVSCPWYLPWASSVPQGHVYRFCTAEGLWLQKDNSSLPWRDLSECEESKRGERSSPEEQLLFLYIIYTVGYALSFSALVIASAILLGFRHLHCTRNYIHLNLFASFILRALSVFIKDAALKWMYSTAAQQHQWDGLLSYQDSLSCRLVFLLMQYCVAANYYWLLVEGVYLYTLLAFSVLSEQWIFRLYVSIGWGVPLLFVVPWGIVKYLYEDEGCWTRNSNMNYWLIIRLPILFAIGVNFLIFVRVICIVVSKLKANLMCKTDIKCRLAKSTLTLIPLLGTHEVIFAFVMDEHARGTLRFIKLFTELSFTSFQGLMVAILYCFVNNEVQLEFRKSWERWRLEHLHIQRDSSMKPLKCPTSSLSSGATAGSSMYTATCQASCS
Gal4-VP16 FLuc: inhibits Gal4-VP16 luciferase reporter, ROR gamma counter-screen. Drosophila S2 Gal4-VP16 UAS-luciferase, luminescence, 20 h. Potency, µM (titrated, usually from 53.6 µM), for inactives: top-dose activity, negative = inhibition, most hits filed as inhibitors. 310,000 compounds, 3.5% hits;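 note: Gal4-VP16 expression switched on by copper sulfate through the metallothionein promoter; % is set by controls: 0 for no effect and ±100 for the full control effect; nearly all actives have a fitted effect of over 50% in size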
GLP1R inv ag: acts as inverse agonist at human GLP-1 receptor; P43220; HEK293 GLP-1R CRE-luciferase, luminescence, 24 h; GLP-1R form is constitutively active; Potency, µM (titrated, usually from 38.3 µM), inactives show at the top dose activity change, negative = inhibition, hits mostly inhibitors; 410,000 compounds, 1.6% hits; note: % is set by controls: 0 for no effect and ±100 for the full control effect; nearly all actives have a fitted effect of over 55% in size
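HEK293 cells stably co-expressing constitutively active GLP-1R and a cAMP-responsive luciferase reporter were seeded in DMEM with 10% Nu serum, given compounds after 12 h, and incubated 24 h at 37 deg C. Luminescence was then read.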
RORg inh: blocks mouse ROR gamma transcriptional activity; 310,000 compounds, 5.4% hits; Drosophila S2 Gal4-RORgamma UAS-luciferase reporter, 20 h; Potency, µM (titrated, usually from 53.6 µM), inactives show at the top dose activity change, negative = inhibition, most hits filed as inhibitors; P51450; note: % is set by controls: 0 for no effect and ±100 for the full control effect; nearly all actives have a fitted effect of over 60% in size
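ROR gamma transcriptional activity was tracked as Gal4-UAS luciferase output in stably transfected Drosophila Schneider cells, with compound added 1 hr before 700 uM copper sulfate induction and a 20 hr ambient-temperature incubation.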
An asterisk follows results filed as active; ? = inconclusive; . = not tested or not shown; [ ] = remark or other dose. An excerpt weighted towards active compounds, which were near 5.9% of everything screened. Calls come from the whole dose curve; as a rule, active = well fitted curve in the direction sought with a large enough effect; inconclusive = small, poorly fitted or top-dose-only effect, or another doubt; inactive = no such curve, though single readings can be large; an effect the other way counts as inactive or inconclusive. Potency is the fitted concentration of half-maximal effect.

SMILES	GLP1R cytotox	GLP-1R agonist	Gal4-VP16 FLuc	GLP1R inv ag	RORg inh
CCOC(=O)c1c(-c2ccccc2)oc2ccc(OCC(O)CNCCN(C)C)cc12 (stereo unspecified)	?	12%	?	5µM*	?
COC(=O)/C=C1/S/C(=N/NC(=O)c2ccccc2C)NC1=O	-18%	-13%	?	0%	?
COc1ccccc1N1CCN(C(=O)c2cc(-c3ccccc3)nc3c2cnn3C(C)C)CC1	4%	0%	.	11µM*	.
C#CCCCO/N=C1/[C@H]2O[C@@H]2[C@@H](O)[C@H]2[C@H]1CCn1c(=O)n([C@@H](CC)c3ccccc3)c(=O)n12	.	.	-6%[10 µM]	.	-3%[10 µM]
c1ccc(CNc2nc3ccccc3[nH]2)cc1	?	-2%	-21%	-10%	?
COc1ccccc1-c1noc(CCC(=O)Nc2cccc(C)c2)n1	-15%	0%	3%	-18%	39%
COc1cccc(/C=N/n2c(COc3ccccc3)n[nH]c2=S)c1	-2%	1%	?	1%	7.1µM*
COc1cc(NC(=O)Cn2c(=O)n(C(C)C)c(=O)c3oc4ccccc4c32)cc(OC)c1	-2%	.	.	6%	.
CCOC(=O)CC(NS(=O)(=O)c1cc(-c2cc(C)no2)ccc1C)c1ccc(C)cc1 (stereo unspecified)	-1%	.	.	?	.
CCOc1cc2[nH]c(=S)n(CCOC)c(=O)c2cc1OCC	-8%	2%	8.9µM*	6%	2.8µM*
CC(C)(C)C(=O)NNC(=O)c1cc(C(C)(C)C)nn1Cc1ccccc1	6%	11%	-8%	?	21%
Cc1cccc(C2=NN(c3ccccc3)[C@H](CO)[C@H]2c2ccc(F)cc2)c1	132%	7%	1%	?	25%
Cc1ccc(S(=O)(=O)Nc2ccc(S(=O)(=O)Nc3ncccn3)cc2)cc1	61%	3%	-2%	-2%	-17%
Cn1c(-c2sc(=S)n(-c3ccccc3)c2N)nc2ccccc21	-9%	-16%	-2%	-3%	7.9µM*
COc1ccccc1NC(=S)Nc1ccccn1	?	-3%	3.5µM*	?	1.6µM*
O=C(COc1ccc(Cl)cc1)NCC(c1ccco1)S(=O)(=O)c1ccc(F)cc1 (stereo unspecified)	0%	.	.	-11%	.
Cc1ccc(Cn2c(O)c(N=NC(=S)Nc3ccccc3F)c3cc(S(=O)(=O)N4CCOCC4)ccc32)cc1	-24%	0%	?	20%	2µM*
CCCCC1=NN(C(=O)c2ccco2)C(O)(C(F)(F)F)C1 (stereo unspecified)	?	6%	18µM*	2.2µM*	6.3µM*
CC(=O)c1c(C)oc2c1cc(NS(=O)(=O)c1ccc(C(C)(C)C)cc1)c1ccccc12	-9%	.	.	11µM*	.
O=C(Nc1nnc(-c2ccc3c(c2)CCCC3)o1)c1ccccc1	?	-3%	0.1µM*	?	0.28µM*
COC(=O)c1ccc(C)c(NC(=S)NCc2ccc(Cl)cc2)c1	4%	-9%	14µM*	?	8.9µM*
O=C(NCCOc1ccccc1)c1ccc2c(c1)OCO2	-11%	-17%	?	?	5µM*
COc1ccc(C(=O)CCC(=O)Nc2ccccc2C)cc1	-13%	.	.	14%	.
Cc1ccc(C(=O)Nc2nnc(SCC(=O)N3CCCc4ccccc43)s2)cc1	12%	-4%	1.3µM*	?	0.5µM*
C=C1CCN([C@H](C(=O)NCc2ccc(Cl)c(Cl)c2)C(C)C)S(=O)(=O)c2ccccc21	0%	-7%	-2%	10µM*	6%
SMILES	GLP1R cytotox	GLP-1R agonist	Gal4-VP16 FLuc	GLP1R inv ag	RORg inh
Cc1cc(C)nc(NC(=O)CSc2nc3ccccc3o2)n1	-11%	0%	6%	10%	?
O=C(CSc1ccc(-c2cccc([N+](=O)[O-])c2)nn1)NC1CCCC1	0%	6%	-2%	27%	1.8µM*
CCC(C)[C@H](N)c1nnc(SCc2ccc(Cl)c(Cl)c2)o1 (stereo partly specified)	-8%	-8%	.	?	.
COc1ccc(-c2nn(-c3ccccc3)cc2/C=N/Nc2ccccn2)cc1	.	.	4µM*	.	1.6µM*
CCCC(=O)Nc1ccc2oc(-c3ccncc3)nc2c1	3%	5%	-9%	0%	5%
Cc1ccc(NC(=S)Nc2cccc3cnccc23)c(C)c1	3%	1%	-26%	9%	16µM*
CCC(=O)c1ccc2c(c1)N(CCCN1CCN(CCO)CC1)c1ccccc1S2	.	13%	-28%	.	?
CSc1nc2cc(Oc3cccc(Cl)c3Cl)c(Cl)cc2[nH]1	-2%	5%	?	11µM*	?
O=C(c1cc(C(F)(F)F)cc(C(F)(F)F)c1)N1CCC2(CC1)CN(c1ccccn1)C2	.	.	16µM*	.	-38%
Cn1c(=O)c2c(n3c4ccccc4nc13)NC(=O)CC2c1ccccc1F (stereo unspecified)	-1%	.	.	2%	.
CCCCOC(=O)c1ccc(NC(=O)c2ccc3c(c2)CCN3S(C)(=O)=O)cc1	2%	.	.	5%	.
CC(=O)Nc1nonc1NC(=O)CSc1nc2ccccc2o1	?	4%	4µM*	-18%	0.79µM*
Cc1ccc(S(=O)(=O)N(CCc2ccccc2)CC(=O)Nc2ccc(Br)cc2)cc1	-2%	.	.	?	.
Cc1c(Cl)cccc1NC(=S)N1CCc2ccccc2C1	?	7%	?	?	10µM*
COc1ccc(NC(=O)c2cc3c(=O)n(C)c4cc(Cl)ccc4c3s2)cc1Cl	-1%	.	.	4%	.
NC(=S)N=Nc1c(O)[nH]c2ccccc12	0%[1.53 µM]	6%	-3%	13%	20µM*
Cc1ccc(Cn2cc(/C=N/Nc3ccc([N+](=O)[O-])cn3)c3ccccc32)cc1	?	8%	7.9µM*	11µM*	11µM*
COc1ccccc1NC(=O)Nc1ccc2c(c1)nc(C)n2C	3%	5%	?	-28%	10µM*
O=C(CNC(=O)c1ccco1)N/N=C/c1cc(Br)ccc1O	-9%	4%	11µM*	?	8.9µM*
Cc1ccc(C)c(NC(=O)c2cc(-c3ccccc3)nn2-c2ccccc2)c1	105%	-7%	22µM*	?	15%
Cc1noc2ncnc(SCc3ccc(C(F)(F)F)cc3)c12	-8%	1%	-7%	?	?
CC(C)CCn1c(=O)c2cccnc2n(CC(=O)Nc2ccccc2)c1=O	-3%	.	.	0%	.
CC(=O)Nc1ccc(C2NC(C(=O)O)CCC2C)cc1 (stereo unspecified)	.	.	-13%[10 µM]	.	7%[10 µM]
CCCCNC(=O)NNc1nc(Cl)cc(C)c1C#N	-3%	-5%	14µM*	1%	-26%
Cc1ccc(-c2noc(CCC(=O)NCCCN3CCN(c4cccc(Cl)c4)CC3)n2)cc1	-2%	3%	14µM*	?	4µM*
COC(=O)Cc1ccc(NC(=S)NCc2cccc(OC)c2)cc1	-3%[7.66 µM]	9%	8%[10 µM]	4%[7.66 µM]	13µM*
CC(=O)N1CCN(C(=S)NC(=O)c2c(-c3ccccc3Cl)noc2C)CC1	-3%	-3%	5µM*	0%	1.6µM*
COc1ccc(-c2n[nH]c(C)c2-c2cnn(-c3ccccc3)c2)c(O)c1	-7%	6%	?	?	-116%

Compound activity (PubChem)
